These results are taken from PubChem BioAssay AID504834 (National Center for Advancing Translational Sciences (NCATS), 2011).

SMILES strings stand for the structures. In all, about 320,000 compounds went through this assay and about 22,000 (6.9%) were called active. Entries that show only a call come without a potency. Inconclusive results (about 27%) are left out. The full list was thinned out, with actives kept by preference. A number with no mark means an inactive call. The call rests on the fitted dose curve; in most records, active means well fitted inhibition curve with a large enough effect; inconclusive means small, poorly fitted or top-dose-only effect, or another doubt; inactive means no such curve, though single readings can be large or run the other way.
Potency means the concentration at half of the fitted maximal effect.

This experiment in a line: Primary qHTS for delayed death inhibitors of the malarial parasite plastid, 96 hour incubation. To be noted: P. falciparum luciferase reporter growth; series mostly up to 28.7 µM. Put shortly:
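Plates of compound plus infected erythrocytes (2% hematocrit, 0.05% parasitemia final) incubate 96 hours, 37 C, 5% CO2. Detection reagent added; reduced luminescence from the parasites' luciferase reporter flags inhibition.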
Background: qHTS replaces the single test concentration by a dilution series.
On to `Cc1cc(C)c2c(-n3cccc3)c(NC(=O)OCc3ccccc3)sc2n1`, for which the Potency is 13.1 µM (active).

With `COC(=O)c1sc(NC(=O)COC(=O)C2CCC2)c(C(=O)OC)c1C`, the Potency result was “inactive”.

With `Cc1ccc2c(c1)N(CC(=O)N1CCC(C)CC1)C(=O)c1cccnc1O2`, the Potency result is “inactive”.

Take `COc1cccc(CNS(=O)(=O)c2ccc3c(c2)N(C(C)=O)CCS3)c1`: the Potency entry was “inactive”.

`O=C(CN1CCN(c2ccccn2)CC1)Nc1ccc(Br)cc1`: the Potency result was “inactive”.

With `O=C(Nc1nnc(-c2ccco2)o1)c1ccc(S(=O)(=O)N2CCOCC2)cc1`, the Potency entry was “inactive”.

As to `O=C(O)c1cccc2c1C(=O)N(C1CCCC1)C2`, the Potency result is “inactive”.

On to `CC(C(=O)NCCc1ccc(S(N)(=O)=O)cc1)N1C(=O)CC(C)(C)Sc2ccccc21` (stereo unspecified), for which the Potency result was “inactive”.

`O=C(NCCNc1ccc([N+](=O)[O-])cc1Cl)c1ccccc1F`: the Potency result is “inactive”.

For the compound `COc1ccc(CCNS(=O)(=O)c2cc3c(cc2C)NC(=O)CO3)cc1OC`, the Potency entry was “inactive”.

With `COc1cc2ccccc2cc1C(=O)N1CCOCC1`, the Potency entry was “inactive”.

Take `O=C(CN1CCN(S(=O)(=O)c2ccc(F)cc2)CC1)NC1CC1`: the Potency entry is “inactive”.

`CCCC(C(=O)NCc1ccco1)N(C(=O)CNS(=O)(=O)c1ccccc1)C1CCCC1` (stereo unspecified): the Potency is 10.4 µM (active).

On to `Cc1ccc(OCCNC(=O)CNC(=O)c2ccc(C)c(C)c2)cc1`, for which the Potency entry was “inactive”.

With `Cc1ccc(NC(=O)CN(C)C(=O)COC(=O)C(C)(C)Oc2ccc(Cl)cc2)cc1`, the Potency entry is “inactive”.

For `Cn1c(CCN2CCCC2)nc2cc(NS(=O)(=O)c3ccccc3)ccc21`, the Potency entry is “inactive”.

For the compound `CCC(C)N(C(=O)COC(=O)c1nc(Cl)ccc1Cl)C1CCS(=O)(=O)C1` (stereo unspecified), the Potency result is “inactive”.

Take `CC(NC(=O)c1ccccc1SCC(=O)N1CCCC1)c1ccccc1` (stereo unspecified): the Potency entry was “inactive”.

With `CC1CCN(C(=O)CCNC(=O)c2ccccc2)CC1`, the Potency entry is “inactive”.

As for `COc1cc(Cn2c(N)c(C(=O)NCc3ccco3)c3nc4ccccc4nc32)cc(OC)c1OC`, the Potency is 1.65 µM (active).

Consider `CCCOc1ccc(N/C=C/C(=O)C(C)(C)C)cc1`, for which the Potency result is “inactive”.

For the compound `Cc1ccccc1OCC(=O)Nc1nc(C)c(C(=O)N(C)C)s1`, the Potency result is “inactive”.

With `O=C(NCc1csc(-c2cccs2)n1)C1CC1`, the Potency entry is “inactive”.

As to `CCCN(CCC)c1nc2c(C)cccn2c(=O)c1/C=C1/SC(=S)N(Cc2ccco2)C1=O`, the Potency is 2.08 µM (active).

As for `COCCNC(=S)N(CCc1c(C)[nH]c2ccc(C)cc12)Cc1cccnc1`, the Potency is 1.65 µM (active).

Take `O=C1C=CC(=O)N1c1ccc(N2CCCCC2)cc1`: the Potency result was “inactive”.

`O=C(NCCN1CCOC1=O)C1CCC(=O)N(CCc2ccc(Cl)cc2)C1` (stereo unspecified): the Potency result is “inactive”.

With `COCCOC(=O)C1=C(C)NC(=O)NC1c1ccc(Cl)cc1` (stereo unspecified), the Potency result was “inactive”.

`CCOc1ccc(CN2CCN(Cc3ccc4cc(F)ccc4n3)CC2CCO)cc1` (stereo unspecified): the Potency was 13.1 µM (active).

For the compound `CCOc1ccccc1CN1CCN(C2CCC2)CC1CCO` (stereo unspecified), the Potency entry is “inactive”.

On to `Cc1ccc(N(C(=O)c2snc(C(N)=O)c2N)C(C(=O)NCC2CCCO2)c2c[nH]c3ccccc23)cc1` (stereo unspecified), for which the Potency result is “inactive”.

Take `COC(=O)c1ccc(COc2ccc(C#N)cc2)o1`: the Potency entry was “inactive”.

Turning to `Cc1ccc(S(=O)(=O)N(Cc2ccccc2)c2ccccn2)cc1[N+](=O)[O-]`, the Potency entry was “inactive”.

For the compound `O=C(CCc1ccccc1)Nc1ccnn1C1CCN(Cc2ccc(OCCO)cc2)CC1`, the Potency result is “inactive”.

As to `Cc1ccc(S(=O)(=O)NCC2CCC(C(=O)N3CCOCC3)CC2)cc1` (stereo unspecified), the Potency entry is “inactive”.

Regarding `COc1ccc(-c2c3c(=O)n(C)c(=O)n(C)c3cn2-c2cccc(OC)c2)cc1`, the Potency result is “inactive”.

With `Fc1ccc(/C=N/n2c(COc3ccccc3)n[nH]c2=S)cc1`, the Potency result is “inactive”.

Regarding `C/C=C(\C)C(=O)N1CC2(CC(c3cccc(NC(=O)CCCCC)c3)=NO2)C[C@@H]1C(N)=O` (stereo partly specified), the Potency result was “inactive”.

As to `CC(=O)Nc1ccc(NC(=O)CSC2=NS(=O)(=O)c3ccccc3N2)cc1`, the Potency result was “inactive”.

As to `Cc1ccc(Cl)c(OCC(=O)N(C)CC(=O)Nc2ccc(N3CCOCC3)cc2)c1`, the Potency result is “inactive”.

For `Cc1ccc(OC(=O)c2cncc(Br)c2)c(C)c1`, the Potency result was “inactive”.

Take `CCc1nnc(NC(=O)c2c(O)c3c([nH]c2=O)CCCC3)s1`: the Potency entry was “inactive”.

Turning to `COc1cc(OC)c(NS(=O)(=O)c2cn(C)cn2)cc1Cl`, the Potency entry is “inactive”.

Take `CCC(C(=O)NC1CCCCC1)N(C(=O)c1snc(C(N)=O)c1N)c1ccc(OC)cc1OC` (stereo unspecified): the Potency result was “inactive”.

Take `O=C(c1ccccc1-c1ccccc1)N1CCOCC1`: the Potency result was “inactive”.

As for `O=C(NC1CC1)c1ccc2c(c1)NC(=O)c1ccccc1S2`, the Potency is 8.28 µM (active).

Turning to `CC1(C)COC(c2cccn2Cc2ccccc2Cl)=N1`, the Potency was 9.28 µM (active).

Regarding `COC(=O)C1(C)CC1(c1ccccc1)c1ccccc1` (stereo unspecified), the Potency entry is “inactive”.

For `COc1ccccc1CCNC(=O)c1c(C)nn(CC(C)C)c1Cl`, the Potency entry was “inactive”.

As for `O=C(O)c1cc([N+](=O)[O-])c(Nc2cccc3ccccc23)c([N+](=O)[O-])c1`, the Potency is 3.29 µM (active).

With `COc1ccc(-c2nnn(CC(=O)N(CCO)C(C(=O)NC3CCCC3)c3ccc(F)cc3)n2)cc1` (stereo unspecified), the Potency result was “inactive”.

Consider `Cc1ccc(-c2cc(C(=O)NCc3cn(C)nc3C)c3cc(Br)ccc3n2)cc1`, for which the Potency is 13.1 µM (active).

As to `CC/C=C/C(=O)N1CC2(CC(c3cccc(NC(=O)CC)c3)=NO2)C[C@H]1C(N)=O` (stereo partly specified), the Potency result was “inactive”.

As to `CC1CN(C(=O)CCC(=O)NCCCN2CCC(Cc3ccccc3)CC2)c2cc(Cl)ccc2O1` (stereo unspecified), the Potency entry was “inactive”.

With `COc1cccc(NC(=O)CN2CCN(CC(=O)Nc3ccccc3Cl)CC2)c1`, the Potency entry was “inactive”.

Consider `CC(C)C[C@H](NC(=O)C1CCC(CNC(=O)[C@@H]2CCCN2C(=O)OC(C)(C)C)CC1)C(=O)O` (stereo partly specified), for which the Potency result was “inactive”.

`COc1ccc(/C=N/Nc2cc(N3CCOCC3)nc(C)n2)c(OC)c1`: the Potency result was “inactive”.

With `CCOC(=O)c1cc2c(nc1NC(=S)Nc1ccccc1)CC(C)(CC)OC2` (stereo unspecified), the Potency is 13.1 µM (active).

In the case of `CCOc1ccccc1NC(=O)COc1ccc(S(=O)(=O)N2CCCC2)cc1`, the Potency was 8.28 µM (active).

`COC(=O)c1ccc(NC(=O)c2cc3c(CO)cnc(C)c3oc2=Nc2cccc(C(N)=O)c2)cc1`: the Potency entry is “inactive”.

Consider `N#Cc1c(Cl)nc(-c2cccnc2)nc1-c1ccccc1`, for which the Potency result is “inactive”.

On to `CCOc1ccc(-c2cc(C)[n+](CCN(CC)CC)c(-c3ccc(OCC)cc3)c2)cc1`, for which the Potency was 0.37 µM (active).

Consider `Cc1csc(/N=C/N(C)C)c1C#N`, for which the Potency result is “inactive”.

For the compound `O=C(Nc1ccccc1C(=O)Nc1ccncc1)c1ccc([N+](=O)[O-])cc1`, the Potency result was “inactive”.

As for `O=S(=O)(NC1CC1)c1ccc(Cl)cc1`, the Potency result is “inactive”.

Consider `CCOC(=O)c1c(C)[nH]c(C)c1S(=O)(=O)NCCCc1ccco1`, for which the Potency entry was “inactive”.

For `O=C(CNC(=O)c1cccs1)N/N=C/c1cccc(Br)c1`, the Potency result is “inactive”.

On to `COc1ccc(-c2c(C#Cc3ccccc3)c3ccccc3n2C)cc1`, for which the Potency was 6.57 µM (active).

Turning to `COc1ccc(N2CCN(C(=O)CNS(=O)(=O)c3ccc(C)c(C)c3)CC2)cc1`, the activity change, negative = inhibition was -44% [at 5.75 µM].

Turning to `CCOc1ccc2[nH]c(=O)c(CN(CCCO)S(=O)(=O)c3ccc(F)cc3)cc2c1`, the Potency entry is “inactive”.

For the compound `CCCCN1C(=O)c2ccc(C(=O)Nc3ccc(S(=O)(=O)N(C)C)cc3)cc2C1=O`, the Potency result was “inactive”.

Turning to `COc1ccccc1NC(=O)CCC(=O)N1CC(C)Oc2ccc(C)cc21` (stereo unspecified), the Potency entry was “inactive”.

With `Cc1ccc(F)c(NC(=O)CCOc2ccccc2C)c1`, the Potency result was “inactive”.

As for `Cn1c(CC2Sc3ccccc3NC2=O)nnc1SCC(=O)c1ccc(Cl)cc1` (stereo unspecified), the Potency result was “inactive”.

Turning to `COc1ccccc1-n1c(CNC(=O)c2ccccc2)nnc1SCC(=O)Nc1nnc(C)s1`, the Potency result is “inactive”.

On to `O=C(NCCO)C(=O)NCC(c1ccc2c(c1)OCO2)N1CCN(c2ccc(F)cc2)CC1` (stereo unspecified), for which the Potency entry is “inactive”.

On to `COc1ccc2c(C)cc3nnnn3c2c1`, for which the Potency entry was “inactive”.

For `COC(=O)c1ccccc1NC(=O)CSc1nnnn1C`, the Potency entry is “inactive”.

Consider `CCOC(=O)c1[nH]cnc1C(=O)Nc1ccccc1C`, for which the Potency result was “inactive”.

With `CCOC(=O)C(C)n1cnc2scc(-c3ccc(C)c(C)c3)c2c1=O` (stereo unspecified), the Potency entry is “inactive”.

For the compound `C[N+](C)(C)CCNC(=O)c1c(O)c2c([nH]c1=O)CCCC2`, the Potency entry was “inactive”.

For `Cc1cc(C(=O)NC2CCN(Cc3ccccc3)CC2)n[nH]1`, the Potency entry was “inactive”.

For `COc1ccc(C2CC(c3cccs3)=NN2C(=O)CSc2nncs2)cc1OC` (stereo unspecified), the Potency is 10.4 µM (active).

Consider `O=C(/C=C/c1ccccc1[N+](=O)[O-])OCC(=O)N1CCCC1`, for which the Potency result was “inactive”.

Turning to `C/C(=N\NC(=O)CC(C)C)c1c(C(F)(F)F)[nH]n(-c2nc3ccccc3s2)c1=O`, the Potency result was “inactive”.

Regarding `Cc1cccc(NC(=S)N2CCC(O)CC2)c1C`, the Potency entry is “inactive”.

`COc1cc(C(=O)NC(=S)NCc2ccco2)cc(OC)c1OC`: the Potency result is “inactive”.

Take `COc1ccc2oc(C(=O)NCc3ccco3)c(C)c2c1`: the Potency entry is “inactive”.

As to `COCCCn1c(SCC(=O)Nc2oc(C)c3c(C)n[nH]c(=O)c23)nc2sc3c(c2c1=O)CCC3`, the Potency entry is “inactive”.

Consider `COc1ccc([C@H]2CC(=O)C=C(/C=C/c3ccc(Cl)cc3)C2)cc1`, for which the Potency result is “inactive”.

For `CCNC(=O)Nc1ccc(S(=O)(=O)Nc2cnc(C)nc2C)cc1`, the Potency entry was “inactive”.

Regarding `COc1ccc(CN2CCCC(C(=O)c3ccc(Cl)cc3)C2)cc1Cn1cncn1` (stereo unspecified), the Potency is 10.4 µM (active).

In the case of `COc1cccc(NC(=S)NCc2ccccn2)c1`, the Potency entry is “inactive”.

As for `Cc1ccccc1N1CCN(Cc2nc(Cc3ccccc3F)no2)CC1`, the Potency entry was “inactive”.

Take `Cc1cccc(C)c1NC(=S)N1CCCCCC1`: the Potency result was “inactive”.

In the case of `O=C(NCc1ccccc1)C(c1ccco1)N(C(=O)c1csnn1)c1ccccc1F` (stereo unspecified), the Potency entry is “inactive”.

For `CCC(C)n1c(-c2cc(OC)c(OC)c(OC)c2)nc2nc3ccccc3nc21` (stereo unspecified), the Potency is 5.86 µM (active).

Take `O=C(O)CCCC(=O)N1N=C(c2ccco2)CC1c1ccco1` (stereo unspecified): the Potency result was “inactive”.

Consider `c1ccc(-n2cccc2)c(N2CCCCC2)c1`, for which the Potency result was “inactive”.

Consider `COc1ccc(CNC(=O)C2CCN(S(=O)(=O)c3ccc(SC)cc3)CC2)cc1`, for which the Potency result is “inactive”.

Regarding `CCNC(=O)N1CCCC(C(=O)c2ccc(-c3ccccc3)cc2)C1` (stereo unspecified), the Potency is 10.4 µM (active).

Take `CC(=O)c1ccc(S(=O)(=O)Nc2ccc(C(=O)NCC(c3ccccc3)N(C)C)cc2)cc1` (stereo unspecified): the Potency entry is “inactive”.

As for `N#Cc1c(C(F)(F)F)cc(-c2cccs2)nc1N1CCCCC1`, the Potency is 10.4 µM (active).

Consider `COc1ccc(CCNC(=O)COc2ccc3c(c2)OCO3)cc1`, for which the Potency result was “inactive”.

For `COc1cc(NC(=O)C2CCN(c3cnccn3)CC2)cc(OC)c1`, the Potency was 2.62 µM (active).

As to `O=C(O)c1ccc(NC(=O)c2cn(-c3ccccc3)nc2-c2ccc(Cl)cc2)cc1`, the Potency result is “inactive”.
